We go through 8 molecules from PubChem BioAssay (EPA / NIEHS).

Calls of active or inactive are those of the source. Rule for the calls: active = hit-call score of the fitted dose curve at least 0.9, where 1 is the maximum; inactive = score below 0.9.

Assay [1] can be described thus: BSK_LPS_PGE2: BioMAP Diversity Plus: LPS Assay for Prostaglandin E2 (PGE2) Biomarker Activity (AID 2283082). The settings on record: primary human HUVEC with PBMC; actives raise or lower the signal. Summed up:
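HUVEC plus human PBMC co-culture stimulated with LPS; secreted PGE2 quantified by ELISA 24 h after chemical dosing. Activity fitted bidirectionally against DMSO baseline; parallel SRB staining (0.1% SRB after 10% TCA fixation, 560 nm) flags overt cytotoxicity.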

Read-out in assay [2]: Macrophage colony-stimulating factor (MCSF), CSF1 (gene 1435)
Put plainly: BSK_LPS_MCSF: BioMAP Diversity Plus: LPS Assay for Macrophage colony-stimulating factor (MCSF) Biomarker Activity (AID 2283083). The settings on record: primary human HUVEC with PBMC; actives raise or lower the signal. A digest of the protocol:
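HUVEC + PBMC co-culture (human primary), 24 h post-dose; M-CSF by ELISA; gain/loss of signal fitted bidirectionally vs DMSO baseline.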

Read-out in assay [3]: Tissue Factor, F3 (gene 2152)
Put plainly: BSK_LPS_TissueFactor: BioMAP Diversity Plus: LPS Assay for Tissue Factor Biomarker Activity (AID 2283084). Conditions: primary human HUVEC with PBMC; actives raise or lower the signal. Summed up:
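HUVEC/PBMC co-culture, LPS-activated; CD142 ELISA read 24 h post-dose; bidirectional curve fit vs DMSO negative control.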

Read-out in assay [4]: Tumor necrosis factor (Homo sapiens) (UniProt P01375)
Kind of assay: BSK_LPS_TNFa: BioMAP Diversity Plus: LPS Assay for Tumour Necrosis Factor alpha (TNFa) Biomarker Activity (AID 2283085). Conditions: primary human HUVEC with PBMC; actives raise or lower the signal. A digest of the protocol: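 Human umbilical vein endothelial cells co-cultured with PBMC and stimulated with LPS. TNFa was measured by ELISA 24 h after chemical dosing, fitted bidirectionally relative to DMSO.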

Read-out in assay [5]: Vascular cell adhesion molecule 1 (VCAM1), VCAM1 (gene 7412)
Kind of assay: BSK_LPS_VCAM1: BioMAP Diversity Plus: LPS Assay for Vascular cell adhesion molecule 1 (VCAM1) Biomarker Activity (AID 2283086). Conditions: primary human HUVEC with PBMC; actives raise or lower the signal. Summed up:
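Human umbilical vein endothelial cells co-cultured with PBMC and stimulated with LPS; VCAM-1 measured by ELISA 24 h after dosing. Bidirectional curve fitting against DMSO baseline; cytotoxicity tracked in parallel by SRB total-protein staining.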

Read-out in a further assay: CD38, CD38 (gene 952)
Put plainly: BSK_SAg_CD38: BioMAP Diversity Plus: SAg Assay for CD38 Biomarker Activity (AID 2283087). Conditions: primary human HUVEC with PBMC; actives raise or lower the signal. Summed up: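 Human HUVEC plus PBMC co-culture stimulated with superantigen; CD38 measured by ELISA 24 h after chemical dosing. Fluorescence read-out, bidirectional fit against DMSO; cytotoxicity tracked in parallel by SRB and Alamar Blue.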

Read-out in another assay: CD40, CD40 (gene 958)
Kind of assay: BSK_SAg_CD40: BioMAP Diversity Plus: SAg Assay for CD40 Biomarker Activity (AID 2283088). The settings on record: primary human HUVEC with PBMC; actives raise or lower the signal. A digest of the protocol: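 HUVEC/PBMC co-culture, 24 h post-dose; CD40 by ELISA, fluorescence intensity; bidirectional fit vs DMSO negative control.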

Read-out in another assay: CD69, CD69 (gene 969)
Kind of assay: BSK_SAg_CD69: BioMAP Diversity Plus: SAg Assay for CD69 Biomarker Activity (AID 2283089). Conditions: primary human HUVEC with PBMC; actives raise or lower the signal. A digest of the protocol:
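Values derive from bidirectional fitting relative to DMSO vehicle. Cells: umbilical vein endothelium plus peripheral blood mononuclear cells, treated 24 h before fluorescent ELISA for CD69.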

Read-out in assay [6]: Monocyte Chemoattractant Protein-1 (MCP1), CCL2 (gene 6347)
Kind of assay: BSK_SAg_MCP1: BioMAP Diversity Plus: SAg Assay for Monocyte Chemoattractant Protein-1 (MCP1) Biomarker Activity (AID 2283090). Conditions: primary human HUVEC with PBMC; actives raise or lower the signal. Summed up:
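MCP-1 levels in the endothelial–PBMC SAg co-culture were quantified by ELISA at 24 h post-dosing; both increases and decreases versus DMSO scored. Cytotoxicity monitored by SRB total protein in parallel cultures.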

Read-out in assay [7]: E-selectin (Homo sapiens) (UniProt P16581)
Put plainly: BSK_SAg_Eselectin: BioMAP Diversity Plus: SAg Assay for Eselectin Biomarker Activity (AID 2283091). The settings on record: primary human HUVEC with PBMC; actives raise or lower the signal. Summed up: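 E-selectin ELISA readout at 24 h post-dosing in human umbilical vein endothelial cell/PBMC co-culture; gain or loss of signal fitted relative to DMSO baseline.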

Read-out in assay [8]: Monokine induced gamma interferon (MIG), CXCL9 (gene 4283)
Put plainly: BSK_SAg_MIG: BioMAP Diversity Plus: SAg Assay for Monokine induced gamma interferon (MIG) Biomarker Activity (AID 2283092). Conditions: primary human HUVEC with PBMC; actives raise or lower the signal. A digest of the protocol:
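Values reflect bidirectional fitting of ELISA-measured MIG against DMSO vehicle, taken 24 h after dosing of a co-culture of human umbilical vein endothelial cells and peripheral blood mononuclear cells.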

The nature of assay [9]: BSK_SAg_PBMCCytotoxicity: PBMC Cytotoxicity Assessment in the BioMAP Diversity Plus: SAg Assay (AID 2283093).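 Note: PBMC viability measured as Alamar Blue reduction fluorescence at 546/580 nm; fitted both ways against DMSO so a hit may be loss or gain of signal.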 The settings on record: primary human HUVEC with PBMC. Summed up: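 Human umbilical vein endothelial cells co-cultured with PBMC; PBMC (75,000/well) pre-treated with compound 1 h, then activated with SEB and TSST-1 (20 ng/mL final each) for 90 h. Alamar Blue added 6 h, fluorescence 546/580 nm; bidirectional fit versus DMSO.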

Read-out in assay [10]: Interleukin-8 (IL8), CXCL8 (gene 3576)
Put plainly: BSK_SAg_IL8: BioMAP Diversity Plus: SAg Assay for Interleukin-8 (IL8) Biomarker Activity (AID 2283094). Conditions: primary human HUVEC with PBMC; actives raise or lower the signal. A digest of the protocol: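 Human umbilical vein endothelial cells co-cultured with PBMC, stimulated with superantigen; IL-8 measured by ELISA 24 h after chemical dosing. Bidirectional fitting versus DMSO; SRB staining in parallel cultures tracks cytotoxicity.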

Assay [11] in a line: BSK_SAg_Proliferation: Cell Proliferation Assessment in the BioMAP Diversity Plus: SAg Assay (AID 2283095). The settings on record: primary human HUVEC with PBMC. A digest of the protocol: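 Human umbilical vein endothelial cells co-cultured with PBMC; sulforhodamine B total-protein staining (0.1% SRB after 10% TCA fixation, absorbance 560 nm) at 96 h in sub-confluent culture. Fitted bidirectionally against DMSO.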

Assay [12] is described as follows: BSK_SAg_SRB: Viability Assessment in the BioMAP Diversity Plus: SAg Assay (AID 2283096).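 Note: cells read one day after compound addition; hits may be either gain or loss of signal compared with DMSO.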 The settings on record: primary human HUVEC with PBMC. Summed up:
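Endothelial/PBMC primary human co-culture; compound 24 h; fix 10% TCA, stain 0.1% SRB, A560; protein content as cytotoxicity proxy; bidirectional curve fit, DMSO = baseline.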

Chain of E-selectin (Homo sapiens) (P16581 whole entry, looked up): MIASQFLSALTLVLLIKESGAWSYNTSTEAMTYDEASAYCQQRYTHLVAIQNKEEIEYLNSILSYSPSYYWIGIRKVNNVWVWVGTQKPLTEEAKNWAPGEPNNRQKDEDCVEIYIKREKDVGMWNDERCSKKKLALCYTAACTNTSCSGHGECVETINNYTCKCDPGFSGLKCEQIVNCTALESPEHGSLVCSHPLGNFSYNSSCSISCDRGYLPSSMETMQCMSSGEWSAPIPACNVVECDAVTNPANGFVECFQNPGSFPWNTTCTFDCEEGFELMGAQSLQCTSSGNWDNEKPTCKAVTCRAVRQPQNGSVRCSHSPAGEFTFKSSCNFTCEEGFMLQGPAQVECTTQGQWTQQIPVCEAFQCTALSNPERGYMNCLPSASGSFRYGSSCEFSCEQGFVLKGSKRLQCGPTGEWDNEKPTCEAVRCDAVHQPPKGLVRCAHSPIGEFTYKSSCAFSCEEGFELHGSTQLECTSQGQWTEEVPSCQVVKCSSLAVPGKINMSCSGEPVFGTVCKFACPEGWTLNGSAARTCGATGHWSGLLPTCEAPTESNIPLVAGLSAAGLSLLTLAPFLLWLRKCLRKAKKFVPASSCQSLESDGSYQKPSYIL
Chain of Tumor necrosis factor (Homo sapiens) (P01375 whole entry, looked up): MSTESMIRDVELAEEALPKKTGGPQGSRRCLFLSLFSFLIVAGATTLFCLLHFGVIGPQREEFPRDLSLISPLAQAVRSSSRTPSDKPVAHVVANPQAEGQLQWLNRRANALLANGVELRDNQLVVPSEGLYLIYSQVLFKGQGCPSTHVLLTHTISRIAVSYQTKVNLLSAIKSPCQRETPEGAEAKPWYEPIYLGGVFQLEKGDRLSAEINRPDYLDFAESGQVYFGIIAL

For `Cc1ccc(N=C=O)cc1N=C=O`, the outcome is “inactive” in [1]; “inactive” in assay [2]; “inactive” in assay [3]; “inactive” in assay [4]; “inactive” in [5]; “inactive” in the assay with CD38, CD38 (gene 952). For the same molecule, the outcome with CD40, CD40 (gene 958) is “inactive”; with CD69, CD69 (gene 969), “inactive”; in assay [6], “inactive”; in [7] it was “inactive”; in [8] it was “inactive”; in assay [9], “inactive”. Further, the result in assay [10] and in assay [12] was inactive. Also, the concentration at half-maximal activity (AC50) in [11] is 10.5 µM (active).

`COC(=O)Nc1nc2ccccc2[nH]1`: the outcome in assay [1] was “inactive”; in [3] it was “inactive”; in assay [4], “inactive”; with CD38, CD38 (gene 952), “inactive”; with CD40, CD40 (gene 958), “inactive”; with CD69, CD69 (gene 969), “inactive”. Also, the result in assay [6], in [7], in [8], in [9] and in assay [10] was inactive. In addition, the AC50 in [2] was 7.04 µM (active); in assay [5], 11.3 µM (active); in assay [11] it was 11.2 µM (active); in assay [12], 9.84 µM (active).

With `ClCCOCCCl`, the outcome in [1] was “inactive”; in [2] it was “inactive”; in [3], “inactive”; in assay [4], “inactive”; in assay [5], “inactive”; in the assay with CD38, CD38 (gene 952), “inactive”. Besides, the outcome in the assay with CD40, CD40 (gene 958) was “inactive”; in the assay with CD69, CD69 (gene 969) it was “inactive”; in assay [6], “inactive”; in assay [7], “inactive”; in [8] it was “inactive”; in assay [9], “inactive”. Moreover, the outcome in assay [10], in assay [11] and in [12] was inactive.

For the molecule `OCCCBr`, the outcome in assay [1] is “inactive”; in assay [2] it was “inactive”; in assay [3] it was “inactive”; in assay [4], “inactive”; in assay [5], “inactive”; with CD38, CD38 (gene 952), “inactive”. The outcome with CD40, CD40 (gene 958) is “inactive”; with CD69, CD69 (gene 969), “inactive”; in assay [6] it was “inactive”; in assay [7], “inactive”; in assay [8], “inactive”; in assay [9], “inactive”. For the same molecule, the result in assay [10], in assay [11] and in assay [12] was inactive.

For `O=C1CCCO1`, the outcome is “inactive” in assay [1]; “inactive” in assay [2]; “inactive” in assay [3]; “inactive” in [4]; “inactive” in assay [5]; “inactive” in the assay with CD38, CD38 (gene 952). For the same molecule, the outcome with CD40, CD40 (gene 958) is “inactive”; with CD69, CD69 (gene 969) it was “inactive”; in assay [6], “inactive”; in [7], “inactive”; in [8], “inactive”; in [9], “inactive”. The result in [10], in assay [11] and in assay [12] was inactive.

With `O=P(OCCCl)(OCCCl)OCCCl`, the outcome in assay [1] is “inactive”; in assay [2] it was “inactive”; in [3] it was “inactive”; in assay [4] it was “inactive”; in assay [5], “inactive”; in the assay with CD38, CD38 (gene 952), “inactive”. Also, the outcome with CD40, CD40 (gene 958) is “inactive”; with CD69, CD69 (gene 969), “inactive”; in [6], “inactive”; in assay [7], “inactive”; in assay [8], “inactive”; in [9], “inactive”. The outcome in assay [10], in assay [11] and in [12] was inactive.

On to `Nc1cc(Cl)cc(C(=O)O)c1Cl`, for which the outcome in assay [1] is “inactive”; in assay [2], “inactive”; in [3], “inactive”; in assay [4], “inactive”; in [5], “inactive”; in the assay with CD38, CD38 (gene 952), “inactive”. Further, the outcome was “inactive” with CD40, CD40 (gene 958); “inactive” with CD69, CD69 (gene 969); “inactive” in assay [6]; “inactive” in assay [7]; “inactive” in [8]; “inactive” in [9]. In addition, the outcome in [10], in [11] and in [12] was inactive.

Regarding `[O-][Cl+]O`, the outcome in assay [1] was “inactive”; in [2] it was “inactive”; in assay [3], “inactive”; in assay [4] it was “inactive”; in assay [5], “inactive”; with CD38, CD38 (gene 952) it was “inactive”. For the same molecule, the outcome with CD40, CD40 (gene 958) is “inactive”; with CD69, CD69 (gene 969) it was “inactive”; in [6] it was “inactive”; in assay [7] it was “inactive”; in assay [8], “inactive”; in [9], “inactive”. The outcome in assay [10], in [11] and in [12] was inactive.
